From PubChem BioAssay (EPA / NIEHS)
Records with an inconclusive call do not appear. Activity calls are given as the source filed them. Rule for the calls, unless noted: active = hit-call score of the fitted dose curve at least 0.9, where 1 is the maximum; inactive = score below 0.9.

These compounds were tested against Nuclear receptor subfamily 4 group A member 2 (Homo sapiens) (UniProt P43354) (assay: ATG_NURR1_TRANS: Attagene TRANS-FACTORIAL HepG2 Assay for human Nuclear Receptor Related Protein 1 (NURR1) (AID 2282985; active = hit-call score of the fitted dose curve at least 0.9, where 1 is the maximum)). Settings: HepG2 Attagene TRANS reporter, mRNA readout.
Nuclear receptor subfamily 4 group A member 2 (Homo sapiens), sequence (P43354 whole entry, looked up): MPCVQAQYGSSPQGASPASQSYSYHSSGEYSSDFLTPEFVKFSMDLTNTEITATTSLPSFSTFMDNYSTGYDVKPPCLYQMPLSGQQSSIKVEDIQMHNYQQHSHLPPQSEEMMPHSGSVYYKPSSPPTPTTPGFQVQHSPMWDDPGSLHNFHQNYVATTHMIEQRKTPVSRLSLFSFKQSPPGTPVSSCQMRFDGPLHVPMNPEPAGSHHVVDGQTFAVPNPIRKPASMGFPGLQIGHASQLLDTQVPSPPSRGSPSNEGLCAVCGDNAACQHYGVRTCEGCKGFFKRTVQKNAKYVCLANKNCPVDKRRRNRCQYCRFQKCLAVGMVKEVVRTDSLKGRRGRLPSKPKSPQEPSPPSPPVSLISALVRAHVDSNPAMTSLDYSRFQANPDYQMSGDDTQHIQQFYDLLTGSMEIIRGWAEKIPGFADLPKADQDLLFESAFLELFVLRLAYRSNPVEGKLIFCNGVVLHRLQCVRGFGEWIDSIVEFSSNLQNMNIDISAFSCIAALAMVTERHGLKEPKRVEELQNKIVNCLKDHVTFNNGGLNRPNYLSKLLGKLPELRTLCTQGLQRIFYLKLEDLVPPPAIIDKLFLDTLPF
Outline: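 Endpoint: reporter mRNA increase relative to DMSO. HepG2 cells transfected with reporter units, treated 24 h; RNA processed by RT-PCR, labelling, HpaI digestion and capillary electrophoresis.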
With `CC1(C)S[C@@H]2[C@H](NC(=O)[C@H](N)c3ccccc3)C(=O)N2[C@H]1C(=O)O` the outcome was “inactive”.
`CCCc1c(OCCCCc2nn[nH]n2)ccc(C(C)=O)c1O` was tested, and the AC50 was 50.4 µM (active).
For `c1cc(N(CC2CO2)CC2CO2)ccc1Cc1ccc(N(CC2CO2)CC2CO2)cc1` (stereo not given), the AC50 was 70.9 µM (active).
In the case of `CCCCCCOC(=O)CCCCCCCC(=O)OCCCCCC`, the outcome is reported as “inactive”.
`CC1=NN(c2cc(Cl)c(S(=O)(=O)O)cc2Cl)C(=O)C1N=Nc1ccc(S(=O)(=O)O)cc1` (stereo not given) was tested, and the outcome was “inactive”.
For `O=C(O)Cc1c[nH]c2ccccc12`, the outcome was “inactive”.
With `CCCCCCCCCCC1CO1` (stereo not given) the outcome was “inactive”.
In the case of `O=[N+]([O-])c1ccc2nc[nH]c2c1`, the outcome is reported as “inactive”.
With `CCCCn1cc[n+](C)c1` the outcome was “inactive”.
For `Cc1cc(O)cc(C)c1Cl`, the outcome was “inactive”.
`CC1=C(CC=O)C(C)(C)CCC1` was tested, and the outcome was “inactive”.
`Cc1ccccc1S(N)(=O)=O` was tested, and the outcome was “inactive”.
`OCCOCCOCCOCCOCCO` was tested, and the outcome was “inactive”.
In the case of `CC(C)CC(=O)CC(C)CC(C)C` (stereo not given), the outcome is reported as “inactive”.
In the case of `CCCOCCC`, the outcome is reported as “inactive”.
`CN(C)CCCN1c2ccccc2CCc2ccc(Cl)cc21` was tested, and the outcome was “inactive”.
In the case of `C[C@H]1C[C@H]2[C@@H]3CCC4=CC(=O)C=C[C@]4(C)[C@@]3(F)[C@@H](O)C[C@]2(C)[C@@]1(O)C(=O)CO`, the outcome is reported as “inactive”.
With `F[B-](F)(F)F` the outcome was “inactive”.
With `COCCCN` the outcome was “inactive”.
`COc1ccccc1OCC(O)CO` (stereo not given) was tested, and the outcome was “inactive”.
`O=C(O)c1nc(Cl)c(Cl)c(Cl)c1Cl` was tested, and the outcome was “inactive”.

These compounds were tested against Transcriptional activator Myb (Homo sapiens) (UniProt P10242) (assay: ATG_Myb_CIS: Attagene CIS-FACTORIAL HepG2 Assay for human Myeloblastosis (Myb) Proto-Oncogene Transcription Factor (AID 2282986)). Settings: HepG2 Attagene CIS-FACTORIAL Myb reporter transcription; actives raise or lower the signal.
Transcriptional activator Myb (Homo sapiens), sequence (P10242 whole entry, looked up): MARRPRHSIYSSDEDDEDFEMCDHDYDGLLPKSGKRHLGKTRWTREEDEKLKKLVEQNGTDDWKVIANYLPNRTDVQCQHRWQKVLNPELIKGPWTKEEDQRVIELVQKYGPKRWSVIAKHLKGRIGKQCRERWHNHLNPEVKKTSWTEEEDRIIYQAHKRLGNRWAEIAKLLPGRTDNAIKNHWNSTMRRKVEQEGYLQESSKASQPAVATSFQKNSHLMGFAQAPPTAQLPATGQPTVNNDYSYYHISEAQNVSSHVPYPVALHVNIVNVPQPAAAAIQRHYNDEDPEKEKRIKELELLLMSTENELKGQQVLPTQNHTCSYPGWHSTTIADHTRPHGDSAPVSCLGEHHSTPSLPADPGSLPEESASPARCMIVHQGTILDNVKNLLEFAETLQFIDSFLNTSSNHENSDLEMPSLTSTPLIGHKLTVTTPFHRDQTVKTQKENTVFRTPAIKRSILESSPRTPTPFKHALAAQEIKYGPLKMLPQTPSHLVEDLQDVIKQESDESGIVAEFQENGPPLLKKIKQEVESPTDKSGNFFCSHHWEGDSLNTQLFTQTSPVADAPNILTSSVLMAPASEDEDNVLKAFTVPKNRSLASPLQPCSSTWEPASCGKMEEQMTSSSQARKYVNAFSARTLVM
Outline: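 Transiently transfected HepG2 cells carrying a multiplexed cis-promoter reporter set report endogenous Myb activity after 24 h compound exposure. Reporter mRNA is read by RT-PCR with capillary electrophoresis of fluorescent products, fitted bidirectionally against DMSO.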
In the case of `CC1(C)S[C@@H]2[C@H](NC(=O)[C@H](N)c3ccccc3)C(=O)N2[C@H]1C(=O)O`, the outcome is reported as “inactive”.
For `CCC(C)(CCC(C)C)C(=O)O` (stereo not given), the outcome was “inactive”.
With `Cc1cc(C)c(S(=O)(=O)O)cc1N=Nc1cc(S(=O)(=O)O)c2ccccc2c1O` the outcome was “inactive”.
With `CCCc1c(OCCCCc2nn[nH]n2)ccc(C(C)=O)c1O` the outcome was “inactive”.
For `Clc1ccccn1`, the outcome was “inactive”.
`c1cc(N(CC2CO2)CC2CO2)ccc1Cc1ccc(N(CC2CO2)CC2CO2)cc1` (stereo not given) was tested, and the outcome was “inactive”.
With `CCCCCCOC(=O)CCCCCCCC(=O)OCCCCCC` the outcome was “inactive”.
For `CC1=NN(c2cc(Cl)c(S(=O)(=O)O)cc2Cl)C(=O)C1N=Nc1ccc(S(=O)(=O)O)cc1` (stereo not given), the outcome was “inactive”.
`O=C(O)Cc1c[nH]c2ccccc12` was tested, and the outcome was “inactive”.
In the case of `CCCCCCCCCCC1CO1` (stereo not given), the outcome is reported as “inactive”.
`NCc1ccccc1` was tested, and the outcome was “inactive”.
With `O=[N+]([O-])c1ccc2nc[nH]c2c1` the outcome was “inactive”.
In the case of `CCCCn1cc[n+](C)c1`, the outcome is reported as “inactive”.
`CC(C)CC(=O)O` was tested, and the outcome was “inactive”.
`C[Si](C)(C)O[Si](C)(C)O[Si](C)(C)C` was tested, and the outcome was “inactive”.
In the case of `Cc1cc(O)cc(C)c1Cl`, the outcome is reported as “inactive”.
For `CC(C)n1c(/C=C/[C@@H](O)C[C@@H](O)CC(=O)O)c(-c2ccc(F)cc2)c2ccccc21`, the outcome was “inactive”.
`CC1=C(CC=O)C(C)(C)CCC1` was tested, and the outcome was “inactive”.
For `CC(O)(P(=O)(O)O)P(=O)(O)O`, the outcome was “inactive”.
With `Cc1cccnc1` the AC50 was 164 µM (active).
In the case of `Cc1ccccc1S(N)(=O)=O`, the outcome is reported as “inactive”.
In the case of `C=C(C)C(=O)OCC1CCCO1` (stereo not given), the outcome is reported as “inactive”.
In the case of `OCCOCCOCCOCCOCCO`, the outcome is reported as “inactive”.
`C1=CCC=C1` was tested, and the outcome was “inactive”.
`CC(C)CC(=O)CC(C)CC(C)C` (stereo not given) was tested, and the outcome was “inactive”.
`CCCOCCC` was tested, and the outcome was “inactive”.
In the case of `CN(C)CCC(c1ccc(Cl)cc1)c1ccccn1` (stereo not given), the outcome is reported as “inactive”.
In the case of `CN(C)CCCN1c2ccccc2CCc2ccc(Cl)cc21`, the outcome is reported as “inactive”.
In the case of `CC/C=C\CC1=C(C)CCC1=O`, the outcome is reported as “inactive”.
In the case of `C[C@H]1C[C@H]2[C@@H]3CCC4=CC(=O)C=C[C@]4(C)[C@@]3(F)[C@@H](O)C[C@]2(C)[C@@]1(O)C(=O)CO`, the AC50 is reported as 180 µM (active).
`COC(OC)C(C)c1ccccc1` (stereo not given) was tested, and the outcome was “inactive”.
`F[B-](F)(F)F` was tested, and the outcome was “inactive”.
For `COCCCN`, the outcome was “inactive”.
For `CC1=CCCC(C)(C)C12CCC(C)O2` (stereo not given), the outcome was “inactive”.
With `CC(=O)c1nccs1` the outcome was “inactive”.
In the case of `COc1ccccc1OCC(O)CO` (stereo not given), the outcome is reported as “inactive”.
`OCCN(CCO)c1cccc(Cl)c1` was tested, and the outcome was “inactive”.
With `O=C(O)c1nc(Cl)c(Cl)c(Cl)c1Cl` the outcome was “inactive”.
In the case of `CC=CC(=O)O`, the outcome is reported as “inactive”.
